Compound activity as filed in PubChem.
Hits are enriched below; roughly 5.7% of the tested compounds scored in any of these assays.
HepG2 tox-1 – kills HepG2 cells in TGF-b inhibitor counter-screen; HepG2 CAGA-GFP viability, ATP luminescence, 18 h; Potency, µM (top dose mostly 46.1 µM), without a hit: at the top dose activity change, negative = cytotoxicity, hits mostly cytotoxic; 0.76% of 410,000 active; also: potency is read from the fitted curve at half-maximal effect
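HepG2 CAGA-GFP cells (1000/well, DMEM with 1% FBS) received compound, then TGF-beta at 500 pg/mL final, and were incubated 18 hours at 37 degrees C. Viability was read by CellTiter-Glo luminescence. Media-only wells were set as complete cell-killing and DMSO as no toxicity.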
IL1B secr inh – blocks inflammasome-driven IL-1 beta release | THP-1 LPS/ATP IL-1B secretion, AlphaLISA, 16 h; stronger effect = lower value | activity change, % at 57.5 µM | 4.7% of 360,000 active; in the data active = activity change below about -50%; inconclusive = mostly about -30% to -49%; also: % is scaled to controls: 0 for no effect and ±100 for the full control effect
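THP-1 cells pretreated 1 hr with compounds (up to 57.5 uM final), then stimulated with LPS (250 ng/mL final) plus ATP (1.25 mM final); secreted IL-1B measured by AlphaLISA after 16 hr, decreased signal indicating inhibition.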
S2 tox – cell viability loss in ATXN counter-screen | S2 cells (HEK-293 line with an ATXN2-luciferase reporter) viability, CellTiter-Fluor protease fluorescence, 24 h | Potency, µM (titrated, usually from 56.7 µM), hits mostly cytotoxic | 0.49% of 400,000 active | AID 651635; also: potency is read from the fitted curve at half-maximal effect; nearly all actives have a fitted effect of over 40% in size
ATXN2 expr inh – reduces ATXN2 reporter expression in HEK-293 cells | 0.72% of 360,000 active | Potency, µM (top dose mostly 57 µM), for the others: top-dose activity change, negative = inhibition, most hits filed as inhibitors | HEK-293 ATXN2-luciferase reporter, luminescence, 24 h; also: potency is read from the fitted curve at half-maximal effect; % is scaled to controls: 0 for no effect and ±100 for the full control effect; nearly all actives have a fitted effect of over 55% in size
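qHTS (up to 57 uM final) was run with 24 h compound exposure of reporter cells at 37 °C. Each well was multiplexed: SteadyGlo luminescence measured ATXN2-luciferase expression after a fluorogenic Gly-Phe-AFC viability readout (25 uM final).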
TGFb inhibitor – inhibitors of TGF-b signaling; HepG2 CAGA-GFP TGF-b/SMAD3 reporter, GFP fluorescence, 18 h; TGF-beta stimulated, 500 pg/mL final; Potency, µM (highest dose often 46.1 µM), without a hit: at the top dose activity, negative = inhibition, hits mostly inhibitors; 1.2% of 410,000 active; AID 588855; also: potency is read from the fitted curve at half-maximal effect; % is scaled to controls: 0 for no effect and ±100 for the full control effect; nearly all actives have a fitted effect of over 65% in size
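First, reporter cells (HEPG2 CAGA-GFP) rested 2 h at 37 degrees C. Next, compounds were pinned in and TGF-beta added to 500 pg/mL final. After 18 h, GFP was imaged per cell and summed per well.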
TGFb confirm – confirmation of TGF-b signaling inhibitors in HepG2 reporter cells | shares compounds with TGFb inhibitor | HepG2 CAGA-GFP TGF-b reporter, GFP fluorescence, 18 h; cells stimulated with TGF-beta, 500 pg/mL | Potency, µM (series often up to 46.1 µM), inactives show at the highest dose activity, negative = inhibition, actives largely listed as inhibitors | 63% of 1,600 active; also: potency is read from the fitted curve at half-maximal effect; % is scaled to controls: 0 for no effect and ±100 for the full control effect; nearly all actives have a fitted effect of over 65% in size
HepG2 tox-2 – HepG2 cytotoxicity, TGF-b inhibitor counterscreen. shares compounds with TGFb inhibitor. HepG2 CAGA-GFP viability, ATP luminescence, 18 h; cells stimulated with TGF-beta, 500 pg/mL. Potency, µM (doses to about 46.1 µM), for inactives: top-dose activity, negative = cytotoxicity, actives largely listed as inhibitors. 27% of 1,600 active. AID 720535; also: potency is read from the fitted curve at half-maximal effect; % is scaled to controls: 0 for no effect and ±100 for the full control effect; nearly all actives have a fitted effect of over 70% in size
CCL64 TGFb inh – TGF-b inhibition, CCL64 orthogonal assay; AID 720536; shares compounds with TGFb inhibitor; Potency, µM (series often up to 46.1 µM), without a hit: top-dose activity, negative = inhibition, most hits filed as inhibitors; 41% of 1,600 active; CCL64 CAGA-GFP reporter, TGF-b stimulated, GFP fluorescence, 18 h; also: potency is read from the fitted curve at half-maximal effect; nearly all actives have a fitted effect of over 65% in size
TGFb COP inh – blocks TGF-b signaling in HepG2 COP reporter; shares compounds with TGFb inhibitor; HepG2 COP-GFP TGF-b reporter, GFP fluorescence, 18 h; cells stimulated by added recombinant TGF-beta; Potency, µM (top dose mostly 46.1 µM), inactives show top-dose activity, negative = inhibition, hits mostly inhibitors; 3% of 1,600 active; also: potency is read from the fitted curve at half-maximal effect; nearly all actives have a fitted effect of over 70% in size
An asterisk follows results filed as active; i = inactive; ? = inconclusive; · = no result given. Unless noted, calls follow the shape of the dose curve; as a rule, active = well fitted curve in the direction sought with a large enough effect; inconclusive = small, poorly fitted or top-dose-only effect, or another doubt; inactive = no such curve, though single readings can be large; an effect the other way counts as inactive or inconclusive.

SMILES	HepG2 tox-1	IL1B secr inh	S2 tox	ATXN2 expr inh	TGFb inhibitor	TGFb confirm	HepG2 tox-2	CCL64 TGFb inh	TGFb COP inh
CC(C)(C)NC(=O)C[C@H]1C[C@H](C(=O)N2CCCCC2)[C@@]2(C)c3[nH]c4ccc(Cl)cc4c3CCN2C1=O	-28%	-23	?	0%	?	?	-23%	-66%	28%
Cc1ccc(SC(C)C(=O)NCc2ccncc2)cc1 (centres undefined)	-28%	1	i	5%	?	?	3%	14%	-8%
COc1ccc(OC)c(CNCc2c(C(=O)O)n(Cc3cccc(F)c3)c3cc(OC)ccc23)c1	0%	·	?	16%	1%	·	·	·	·
COc1ccc(C(=O)N=C2SC3CS(=O)(=O)CC3N2Cc2ccccc2)cc1OC (centres undefined)	-15%	?	i	-7%	2%	·	·	·	·
Cc1ccc(S(=O)(=O)N2CCCCC2)cc1C(=O)OC1CCCCC1=O (centres undefined)	-14%	4	i	9%	?	?	7%	12%	0%
CCC(C(=O)Oc1c(C(C)C)cccc1C(C)C)c1ccccc1 (centres undefined)	-11%	24	i	0%	?	?	9%	21µM*	-14%
COc1cc(NC(=O)c2cc(C3CC3)nc3c2c(C)nn3-c2ccc(C)cc2)cc(OC)c1	-14%	·	·	·	·	·	·	·	·
Cc1ccccc1CS(=O)(=O)c1nnc([C@H](CC(C)C)NC(=O)OC(C)(C)C)o1	-90%	-67*	?	?	5µM*	3.7µM*	?	5.8µM*	?
Cc1ncc2c(c1CNC(=O)c1ccccc1F)CCN(C(=O)c1[nH]c3ccc(Cl)cc3c1C)C2	·	·	i	·	·	·	·	·	·
CCOc1ccc(S(=O)(=O)N2CCN(c3nc(-c4ccccc4)nc4ccccc34)CC2)cc1OCC	-12%	·	·	·	-11%	·	·	·	·
O=C(NCCN1CCOCC1)c1ccc(Cl)c(S(=O)(=O)N2CCCC2)c1	-7%	5	i	-13%	-16%	·	·	·	·
CC1C(=O)N(Cc2cn(CCC3OCCCO3)nn2)CCS(=O)(=O)N1Cc1ccc(-c2ccc(Cl)cc2)cc1 (centres undefined)	-27%	-7	28µM*	18µM*	13µM*	?	?	?	67%
CCN(C[C@H]1N[C@@](Cc2ccccc2)(C(=O)OC)[C@H]2C(=O)N(Cc3ccccc3)C(=O)[C@@H]12)C(=O)Nc1ccc(Cl)cc1	-17%	-13	?	-16%	13µM*	7.3µM*	-28%	12µM*	25%
N#C/C(=C1/SC[C@@H](c2ccc(Cl)cc2Cl)S1)n1ccnc1	·	·	i	?	·	·	·	·	·
Cc1ccc(NS(=O)(=O)c2ccc(N3CCN(c4ccc(O)cc4)CC3)c([N+](=O)[O-])c2)c(C)c1	-4%	?	i	?	14µM*	12µM*	?	?	69%
COc1ccccc1/C=C/C(=O)N1CCc2cc(OC)c(OC)cc2C1C (centres undefined)	-19%	-70*	i	-24%	14µM*	12µM*	?	-24%	45%
O=C(NCCN1CCOCC1)c1ccc(Cl)c(S(=O)(=O)N2CCCCCC2)c1	-35%	20	i	-10%	2.5µM*	?	-9%	-3%	1%
CCCc1nc([N+](=O)[O-])c(S(=O)(=O)c2ccccc2)n1CC(C)C	-64%	-100*	?	?	10µM*	21µM*	?	16µM*	28%
C[C@]12c3[nH]c4ccc(Cl)cc4c3CCN1C(=O)[C@@H](CC(=O)NCC13CC4CC(CC(C4)C1)C3)C[C@@H]2C(=O)N1CCOCC1	-71%	?	?	?	10µM*	21µM*	?	?	79%
Cc1cc(S(=O)(=O)N2CCN(CC(=O)NCCc3cccs3)CC2)ccc1Br	-8%	15	i	-15%	11µM*	?	-10%	-10%	25%
CC(=O)Nc1ccc(S(=O)(=O)c2ccnc3cc(Cl)ccc23)cc1	-75%	-103*	i	·	10µM*	23µM*	?	21µM*	15%
O/N=C(/C[n+]1csc2ccccc21)c1ccccc1	-27%	·	·	·	-11%	·	·	·	·
Cc1cc(C)cc(NC(=O)Cn2c(=O)oc3cc(S(=O)(=O)N4CCC(C)CC4)ccc32)c1	7.9µM*	1	i	?	7.9µM*	?	-22%	?	8%
Cn1c(C(=O)N2CCCC(C(=O)NCCCSC3CCCCC3)C2)cc2sccc21 (centres undefined)	-16%	-11	i	-1%	13µM*	?	?	?	30%
O=C(Nc1ccccc1)C1Cc2c(-c3ccc4c(c3)OCO4)ccnc2O1 (centres undefined)	-6%	?	i	-25%	19%	·	·	·	·
O=C(c1cccs1)N(Cc1cccnc1)c1nc2ccc(F)cc2s1	-30%	·	·	·	-30%	·	·	·	·
C[C@@]12CCC=C[C@H]1[C@H](c1ccccc1Br)N(Cc1ccccc1)C2=O	-28%	10	?	-19%	18µM*	18µM*	?	?	14%
CC1CN(c2nc3ccccc3nc2SCC(=O)Nc2cccc(C(F)(F)F)c2)CC(C)O1 (centres undefined)	-32%	4	?	?	16µM*	23µM*	?	?	29%
